# Laboratory results as given in PubChem BioAssay (Tox21).
# Inconclusive results are not listed. A call without a number means that no potency is given here. A number with no mark means an inactive call. Calls of active or inactive are those of the source. Unless noted, calls follow the shape of the dose curve; as a rule, active = well fitted curve in the direction sought with a large enough effect in the repeat runs; inconclusive = weak or mixed curves; inactive = no such curve, though single readings can be large; an effect the other way counts as inactive or inconclusive.
# Tests used:
# [1] = qHTS assay to identify small molecule agonists of the constitutive androstane receptor (CAR) signaling pathway - cell viability counter screen (AID 1224836); also: series mostly up to about 92 µM; nearly all actives have a fitted effect of over 45% in size
# Outline: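 Counter screen multiplexed with the CAR reporter readout: HepG2 cells co-transfected with hCAR and the CYP2B6-2.2kb construct receive a 15-concentration compound series and 0.75 uM PK11195 (final), then CellTiter-Fluor fluorescence is read after 23 h.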
# [2] = qHTS assay to identify small molecule antagonists of the estrogen related receptor signaling pathway with the pleiotropic PPARgamma coactivator (PGC) from Tox21 10K library - cell viability counter screen (AID 1224840; active = well fitted cell-killing curve with a large enough effect in the repeat runs, not every such curve was filed as active; also: nearly all actives have a fitted effect of over 40% in size; also: potency is read from the fitted curve at half-maximal effect)
# Outline: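 PGC/ERR cells, 2,000/well; 6 h pre-incubation 37 C/5% CO2; cpd in DMSO via pin tool; 17.5 h 37 C; CellTiter-Fluor, 30 min; fluorescence.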
# [3] = target: Thyrotropin receptor (Homo sapiens) (UniProt P16473); test: qHTS assay to identify small molecule agonists of the thyroid stimulating hormone receptor (TSHR) signaling pathway (AID 1224843; calls by dose curve; also: nearly all actives have a fitted effect of over 45% in size; also: potency is read from the fitted curve at half-maximal effect)
# Chain of Thyrotropin receptor (Homo sapiens) (P16473 whole entry, looked up): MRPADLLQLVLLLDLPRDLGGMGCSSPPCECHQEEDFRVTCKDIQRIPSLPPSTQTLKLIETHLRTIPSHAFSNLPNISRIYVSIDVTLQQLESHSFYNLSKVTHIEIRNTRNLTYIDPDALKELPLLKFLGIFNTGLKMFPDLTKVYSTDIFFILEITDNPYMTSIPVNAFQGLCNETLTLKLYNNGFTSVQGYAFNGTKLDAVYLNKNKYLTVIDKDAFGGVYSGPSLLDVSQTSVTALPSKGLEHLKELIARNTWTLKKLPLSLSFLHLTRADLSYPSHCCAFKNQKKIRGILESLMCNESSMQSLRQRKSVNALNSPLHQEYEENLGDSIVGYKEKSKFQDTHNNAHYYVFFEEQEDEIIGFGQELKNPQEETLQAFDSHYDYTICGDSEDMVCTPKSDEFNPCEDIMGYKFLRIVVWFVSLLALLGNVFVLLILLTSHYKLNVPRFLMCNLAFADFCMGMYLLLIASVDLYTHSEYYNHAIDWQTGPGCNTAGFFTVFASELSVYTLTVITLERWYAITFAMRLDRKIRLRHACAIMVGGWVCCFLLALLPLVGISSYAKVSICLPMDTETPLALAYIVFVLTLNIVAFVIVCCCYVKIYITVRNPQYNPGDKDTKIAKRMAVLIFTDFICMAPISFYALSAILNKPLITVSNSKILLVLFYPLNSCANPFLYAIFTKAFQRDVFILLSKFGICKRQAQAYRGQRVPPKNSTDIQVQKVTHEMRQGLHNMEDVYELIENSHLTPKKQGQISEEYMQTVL
# Outline: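 Steps: seed 800 TSHR-HEK293 cells per well; add test compound and hold 30 min at ambient temperature; dispense cAMP-d2 then anti-cAMP cryptate; incubate 1 h at ambient; measure fluorescence intensity.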
# [4] = qHTS assay to identify small molecule agonists of the hypoxia (HIF-1) signaling pathway - cell viability counter screen (AID 1224844; calls by dose curve; also: nearly all actives have a fitted effect of over 50% in size; also: potency is read from the fitted curve at half-maximal effect)
# Outline: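 ME-180 HRE-bla cells, 2,000/well, 0.5% dialyzed FBS; 5 hr settle, 17 hr compound at 37C/5% CO2; CCF4-AM reporter read first, then CellTiter-Glo luminescence after 30 min RT.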
# [5] = target: Nuclear receptor subfamily 1 group I member 3 (Homo sapiens) (UniProt Q14994); test: qHTS assay to identify small molecule agonists of the constitutive androstane receptor (CAR) signaling pathway (AID 1224839); also: nearly all actives have a fitted effect of over 15% in size; also: potency is read from the fitted curve at half-maximal effect; as to activation: series mostly up to about 92 µM
# Chain of Nuclear receptor subfamily 1 group I member 3 (Homo sapiens) (Q14994 whole entry, looked up): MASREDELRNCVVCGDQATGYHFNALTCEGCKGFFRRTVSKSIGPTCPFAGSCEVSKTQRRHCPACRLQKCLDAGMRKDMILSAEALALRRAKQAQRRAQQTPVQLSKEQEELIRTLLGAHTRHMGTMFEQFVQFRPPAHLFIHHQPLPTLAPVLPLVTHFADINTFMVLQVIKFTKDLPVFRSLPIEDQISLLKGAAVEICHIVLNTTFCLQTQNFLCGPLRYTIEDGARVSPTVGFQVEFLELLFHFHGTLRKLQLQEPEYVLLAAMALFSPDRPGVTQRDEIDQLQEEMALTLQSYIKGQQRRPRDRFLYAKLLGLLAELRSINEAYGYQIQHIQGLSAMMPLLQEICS
# Outline: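 A 15-concentration quantitative screen uses HepG2 cells co-transfected stably with human CAR and CYP2B6-2.2kb reporter. Treatment lasts 24 h with 0.75 uM PK11195 final present; ONE-Glo luminescence is the signal.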
# [6] = qHTS assay to identify small molecule antagonists of the estrogen related receptor signaling pathway with the pleiotropic PPARgamma coactivator (PGC) from Tox21 10K library (AID 1224841; call rule not given here; also: actives are mostly falling curves and most rising ones were filed inactive; nearly all actives have a fitted effect of over 50% in size; also: potency is read from the fitted curve at half-maximal effect; as to activity, negative = inhibition: series mostly up to about 92 µM)
# Outline: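 PGC/ERR cell line, 2,000 cells/well; 6 h pre-incubation 37 C/5% CO2; compounds (DMSO) pinned in; 18 h, 37 C; One-Glo, 30 min RT; luminescence.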
# [7] = qHTS assay to identify small molecule agonists of the estrogen related receptor signaling pathway with the pleiotropic PPARgamma coactivator (PGC) from Tox21 10K library (AID 1224842); also: nearly all actives have a fitted effect of over 15% in size
# Outline: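 PGC/ERR reporter cell line, 2,000 cells per well, incubated 6 h at 37 C before 23 nL compound in DMSO was added. After 18 h at 37 C, One-Glo luminescence read following 30 min at room temperature.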
# [8] = qHTS assay to identify small molecule antagonists of the constitutive androstane receptor (CAR) signaling pathway - cell viability counter screen (AID 1224837); also: nearly all actives have a fitted effect of over 45% in size; also: potency is read from the fitted curve at half-maximal effect; as to activity change, negative = cytotoxicity: series mostly up to about 92 µM
# Outline: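 HepG2-CYP2B6-hCAR cells, 2500/well, 4 hr pre-incubation; compound titration, 15 conc.; CITCO 50 nM final; 23 hr, 37 C/5% CO2; CellTiter-Fluor, fluorescence intensity.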
# [9] = target: Nuclear receptor subfamily 1 group I member 3 (Homo sapiens) (UniProt Q14994); test: qHTS assay to identify small molecule antagonists of the constitutive androstane receptor (CAR) signaling pathway (AID 1224838);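 also: HepG2 cells stably expressing hCAR with CYP2B6 luciferase reporter stimulated by CITCO; nearly all actives have a fitted effect of over 40% in size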; also: potency is read from the fitted curve at half-maximal effect
# Outline: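 HepG2-CYP2B6-hCAR cells; 4 h pre-incubation; cpd (15 conc) + CITCO 50 nM final; 24 h, 37 C/5% CO2; ONE-Glo, luminescence.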
# [10] = qHTS assay to identify small molecule agonists of H2AX (AID 1224845; active = well fitted activation curve with a large enough effect in the signal ratio in the repeat runs, not every such curve was filed as active; the % refers to the signal ratio; also: potency is read from the fitted curve at half-maximal effect)
# Outline: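 Wild-type CHO-K1 cells, plated overnight, exposed 3hr at 37C to 15 concentrations (0.76% DMSO final). Lysed, then HTRF anti-pH2AX (S139) cryptate and anti-H2AX-d2 antibodies, 24 hr room temperature; 665/620 nm emission read.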
compound,measurement,setting,value
O=C(O)c1cccc(Cl)n1,Potency,[1],inactive
same,Potency,[2],inactive
same,Potency,[3],inactive
same,Potency,[4],inactive
COC(=O)NCCC[Si](OC)(OC)OC,Potency,[1],inactive
same,Potency,[5],inactive
same,Potency,[2],inactive
same,Potency,[6],inactive
same,Potency,[7],inactive
same,Potency,[3],inactive
CC(C)=CCCC(C)O (configuration not stated),Potency,[8],inactive
same,Potency,[9],inactive
same,Potency,[5],inactive
same,Potency,[2],inactive
same,Potency,[6],inactive
same,Potency,[7],inactive
same,Potency,[3],inactive
same,Potency,[4],inactive
same,Potency,[10],inactive
CN(Cc1cc(Br)cc(Br)c1N)C1CCCCC1,Potency,[1],inactive
same,Potency,[2],inactive
same,Potency,[6],inactive
same,Potency,[7],inactive
same,Potency,[4],inactive
CCCCCCCCCC(=O)N(C)C,Potency,[1],inactive
same,Potency,[5],55.3 µM (active)
same,Potency,[2],inactive
same,Potency,[6],inactive
same,Potency,[7],inactive
same,Potency,[3],inactive
same,Potency,[4],inactive
same,Potency,[10],inactive
CCCCCCCC/C=C\CCCCCCCC(=O)N(C)CC(=O)O,Potency,[1],inactive
same,Potency,[9],inactive
same,Potency,[5],inactive
same,Potency,[6],inactive
same,Potency,[7],inactive
same,Potency,[4],49 µM (active)
Clc1ccc(C(Cn2ccnc2)OCc2c(Cl)cccc2Cl)c(Cl)c1 (configuration not stated),Potency,[1],inactive
same,Potency,[7],inactive
COc1cc(C(=O)NS(=O)(=O)c2ccccc2C)ccc1Cc1cn(C)c2ccc(NC(=O)OC3CCCC3)cc12,Potency,[8],inactive
same,Potency,[9],inactive
same,Potency,[2],inactive
same,Potency,[6],inactive
same,Potency,[7],inactive
same,Potency,[3],inactive
COc1nccnc1CC(C)C,Potency,[8],inactive
same,Potency,[2],inactive
same,Potency,[6],inactive
same,Potency,[7],inactive
same,Potency,[3],inactive
same,Potency,[4],inactive
same,Potency,[10],inactive
CCC(C)c1ccccc1 (configuration not stated),Potency,[8],inactive
same,Potency,[2],inactive
same,Potency,[3],inactive
same,Potency,[4],inactive
same,Potency,[10],inactive
CCC1(c2cnc[nH]2)Cc2ccccc2C1,Potency,[8],inactive
same,Potency,[9],inactive
same,Potency,[5],inactive
same,Potency,[2],inactive
same,Potency,[4],inactive
same,Potency,[10],inactive
c1cc(OCC2CO2)cc(OCC2CO2)c1 (configuration not stated),Potency,[8],inactive
same,Potency,[5],inactive
same,Potency,[2],68 µM (active)
same,Potency,[3],inactive
S=P(N1CC1)(N1CC1)N1CC1,Potency,[8],inactive
same,Potency,[5],inactive
same,Potency,[2],inactive
same,Potency,[6],5.74 µM (active)
same,Potency,[3],inactive
OCCCS,Potency,[8],inactive
same,Potency,[9],inactive
same,Potency,[5],inactive
same,Potency,[2],inactive
same,Potency,[3],inactive
same,Potency,[4],inactive
same,Potency,[10],inactive
CN1[C@@H]2CC[C@H]1CC(OC(=O)C(CO)c1ccccc1)C2 (some centres not stated),Potency,[8],inactive
same,Potency,[2],inactive
same,Potency,[4],inactive
CCC(C)(C)c1cc(O)c(C(C)(C)CC)cc1O,Potency,[8],inactive
same,Potency,[9],inactive
same,Potency,[5],inactive
same,Potency,[7],inactive
same,Potency,[3],inactive
COCC(=O)O[C@]1(CCN(C)CCCc2nc3ccccc3[nH]2)CCc2cc(F)ccc2[C@@H]1C(C)C,Potency,[8],29.8 µM (active)
same,Potency,[9],29.8 µM (active)
same,Potency,[5],inactive
same,Potency,[2],29.8 µM (active)
same,Potency,[3],inactive
same,Potency,[10],49.2 µM (active)
CC(=O)OC(OC(C)=O)c1ccc([N+](=O)[O-])o1,Potency,[8],62.2 µM (active)
same,Potency,[9],55.4 µM (active)
same,Potency,[5],inactive
same,Potency,[3],27.8 µM (active)
CCCCC(CC)COC(=O)c1ccc(O)cc1 (configuration not stated),Potency,[8],inactive
same,Potency,[2],inactive
same,Potency,[3],inactive
same,Potency,[4],49 µM (active)
same,Potency,[10],inactive
COC(=O)C1=C(C)NC(C)=C(C(=O)OCCCN2CCC(c3ccccc3)(c3ccccc3)CC2)C1c1cccc([N+](=O)[O-])c1 (configuration not stated),Potency,[8],23.7 µM (active)
same,Potency,[2],26.6 µM (active)
same,Potency,[6],10.6 µM (active)
same,Potency,[10],inactive
NC(=O)C(=O)N/N=C/c1ccc([N+](=O)[O-])o1,Potency,[8],inactive
same,Potency,[9],inactive
same,Potency,[5],inactive
same,Potency,[2],inactive
same,Potency,[4],inactive
CCC(C)c1cc([N+](=O)[O-])cc([N+](=O)[O-])c1OC(=O)OC(C)C (configuration not stated),Potency,[8],61.1 µM (active)
same,Potency,[2],43.3 µM (active)
same,Potency,[6],21.7 µM (active)
same,Potency,[3],inactive
same,Potency,[10],inactive
O=C[C@H](O)[C@H](O)[C@H](O)CO,Potency,[8],inactive
same,Potency,[9],inactive
same,Potency,[5],inactive
same,Potency,[2],inactive
same,Potency,[3],inactive
same,Potency,[4],inactive
same,Potency,[10],inactive
NCCCC(O)(P(=O)(O)O)P(=O)(O)O,Potency,[8],inactive
same,Potency,[9],inactive
same,Potency,[5],inactive
same,Potency,[2],inactive
same,Potency,[3],inactive
same,Potency,[10],inactive
CCCC(C)CCC(C)=O (configuration not stated),Potency,[8],inactive
same,Potency,[5],inactive
same,Potency,[2],inactive
same,Potency,[3],inactive
same,Potency,[4],inactive
same,Potency,[10],inactive
O=C1NCCN1CCN1CCC(c2cn(-c3ccc(F)cc3)c3ccc(Cl)cc23)CC1,Potency,[8],11.9 µM (active)
same,Potency,[9],11.9 µM (active)
same,Potency,[5],inactive
same,Potency,[6],inactive
CCC(=O)CC(C)CC (configuration not stated),"activity change, negative = cytotoxicity",[8],5.84% [at 0.349 µM]
same,"viability change, negative = cytotoxic",[2],0.87% [at 0.349 µM]
same,activation,[3],6.29% [at 0.349 µM]
same,"activity change, negative = cytotoxicity",[4],2.65% [at 0.29 µM]
same,activation (H2AX phosphorylation),[10],0.83% [at 0.582 µM]
Nc1ncnc2c1ncn2[C@@H]1O[C@H](COP(=O)(O)O)[C@@H](O)[C@H]1O,Potency,[8],inactive
same,Potency,[5],inactive
same,Potency,[2],inactive
same,Potency,[3],inactive
same,Potency,[10],inactive
CC(O)C#CC(C)O (configuration not stated),Potency,[8],53.9 µM (active)
same,Potency,[5],inactive
CCc1cccc(CC)c1NC(=O)C(=O)O,Potency,[8],inactive
same,Potency,[5],inactive
same,Potency,[2],inactive
same,Potency,[6],inactive
same,Potency,[7],inactive
same,Potency,[3],inactive
same,Potency,[4],inactive
same,Potency,[10],inactive
N[C@@H](CSSC[C@H](N)C(=O)O)C(=O)O,"activity change, negative = cytotoxicity",[8],-3.15% [at 0.349 µM]
same,activation,[5],-0.0368% [at 0.349 µM]
same,"viability change, negative = cytotoxic",[2],6.11% [at 0.349 µM]
same,"activity, negative = inhibition",[6],16.2% [at 0.349 µM]
same,activation,[3],2.51% [at 0.349 µM]
same,"activity change, negative = cytotoxicity",[4],25.3% [at 0.29 µM]
O=C(O)CC(=O)O,Potency,[8],inactive
same,Potency,[9],inactive
same,Potency,[2],inactive
same,Potency,[3],inactive
same,Potency,[4],inactive
same,Potency,[10],inactive
Clc1cc(Cl)c(-c2c(Cl)c(Cl)cc(Cl)c2Cl)cc1Cl,Potency,[8],inactive
same,Potency,[2],inactive
same,Potency,[6],inactive
same,Potency,[3],inactive
same,Potency,[10],inactive
